Data on 3 compounds can be found in PubChem BioAssay (EPA / NIEHS).

What all share (conditions): mRNA level, 48 h; actives raise or lower the signal
Read-out in assay [1]: Bcl-2 (BID) gene, BID (gene 637)
In words: LTEA_HepaRG_BID: Life Technologies and Expression Analysis (LTEA) Assay for Bcl-2 (BID) gene using HepaRG (AID 2283476). In a few lines: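 Gene expression by qRT-PCR in HepaRG cells after 48 h exposure, duplicate wells, eight half-log concentrations topping at 100 uM in 0.5% DMSO. Normalized to ACTB, GAPDH, POLR2A; bidirectional fitting relative to DMSO.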

Read-out in assay [2]: Caspase-3 (Homo sapiens) (UniProt P42574)
In words: LTEA_HepaRG_CASP3: Life Technologies and Expression Analysis (LTEA) Assay for cysteine-aspartic acid protease (CASP3) using HepaRG (AID 2283477). A digest of the protocol: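 In HepaRG liver cells dosed for 48 h at up to 100 uM (eight-point, duplicate), CASP3 expression changes are scored by qRT-PCR. Activity is fitted in both directions with 0.5% DMSO as baseline.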

Read-out in assay [3]: Cytochrome P450 (CYP24A1), CYP24A1 (gene 1591)
In words: LTEA_HepaRG_CYP24A1: Life Technologies and Expression Analysis (LTEA) Assay for Cytochrome P450 (CYP24A1) using HepaRG (AID 2283478). A digest of the protocol: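 Human liver HepaRG cultures receive each chemical for 48 h across an eight-point half-log series topping at 100 uM in 0.5% DMSO. Induction or suppression of CYP24A1 mRNA is scored relative to vehicle after housekeeping-gene normalization.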

Read-out in assay [4]: Cytochrome P450 (CYP1A2), CYP1A2 (gene 1544)
In words: LTEA_HepaRG_CYP1A2: Life Technologies and Expression Analysis (LTEA) Assay for Cytochrome P450 (CYP1A2) using HepaRG (AID 2283479). In a few lines: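 Assesses CYP1A2 mRNA in human HepaRG liver cells after 48 h chemical exposure at up to 100 uM. Values come from qRT-PCR with bidirectional curve fitting relative to DMSO.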

Read-out in assay [5]: cysteine-aspartic acid protease (CASP8), CASP8 (gene 841)
In words: LTEA_HepaRG_CASP8: Life Technologies and Expression Analysis (LTEA) Assay for cysteine-aspartic acid protease (CASP8) using HepaRG (AID 2283480). In a few lines: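 Differentiated HepaRG cells in serum-free induction medium, 48 h exposure, eight-point half-log series from 100 uM in 0.5% DMSO, duplicates. CASP8 mRNA by qRT-PCR, normalized to ACTB, GAPDH, POLR2A; bidirectional fit versus DMSO.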

Read-out in assay [6]: Cytochrome P450 (CYP2B6), CYP2B6 (gene 1555)
In words: LTEA_HepaRG_CYP2B6: Life Technologies and Expression Analysis (LTEA) Assay for Cytochrome P450 (CYP2B6) using HepaRG (AID 2283481). In a few lines: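 Using 48 h treatment of HepaRG cells in serum-free induction medium, concentrations spanned half-log steps from 100 uM in 0.5% DMSO vehicle. CYP2B6 mRNA induction or loss is scored by qRT-PCR against DMSO.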

Read-out in assay [7]: Cytochrome P450 2C19 (Homo sapiens) (UniProt P33261)
In words: LTEA_HepaRG_CYP2C19: Life Technologies and Expression Analysis (LTEA) Assay for CYP2C19 using HepaRG (AID 2283482). A digest of the protocol:
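Human HepaRG liver cells received test chemicals for 48 h (highest 100 uM, half-log dilutions in 0.5% DMSO). CYP2C19 mRNA induction or loss is read by multiplexed qRT-PCR and fitted in both directions versus vehicle.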

Read-out in assay [8]: CYP2C8 (gene 1558)
In words: LTEA_HepaRG_CYP2C8: Life Technologies and Expression Analysis (LTEA) Assay for CYP2C8 using HepaRG (AID 2283483). In a few lines:
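Differentiated HepaRG cells in serum-free induction medium exposed 48 h in duplicate to 8 half-log concentrations from 100 uM in 0.5% DMSO. CYP2C8 mRNA by qRT-PCR normalized to ACTB, GAPDH, POLR2A; bidirectional fit versus DMSO.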

Read-out in assay [9]: CYP2E1 (gene 1571)
In words: LTEA_HepaRG_CYP2E1: Life Technologies and Expression Analysis (LTEA) Assay for CYP2E1 using HepaRG (AID 2283485). A digest of the protocol:
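HepaRG cells, plated 48 h, then exposed 48 h in serum-free induction medium to eight half-log concentrations from 100 uM in 0.5% DMSO, duplicate. CYP2E1 mRNA by qRT-PCR, normalized to ACTB/GAPDH/POLR2A; bidirectional fit versus DMSO.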

Read-out in assay [10]: CYP4A11 (gene 1579)
In words: LTEA_HepaRG_CYP4A11: Life Technologies and Expression Analysis (LTEA) Assay for CYP4A11 using HepaRG (AID 2283486). In a few lines: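 Readout is CYP4A11 mRNA induction or suppression (qRT-PCR, ACTB/GAPDH/POLR2A normalization) in human HepaRG cells after 48 h chemical treatment, concentrations to 100 uM in 0.5% DMSO, fitted bidirectionally against vehicle.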

Read-out in assay [11]: Cytochrome P450 3A4 (Homo sapiens) (UniProt P08684)
In words: LTEA_HepaRG_CYP3A4: Life Technologies and Expression Analysis (LTEA) Assay for CYP3A4 using HepaRG (AID 2283487). In a few lines:
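Differentiated HepaRG cells in serum-free induction medium exposed in duplicate for 48 h to 8 half-log concentrations up to 100 uM in 0.5% DMSO. CYP3A4 mRNA measured by qRT-PCR normalized to ACTB, GAPDH and POLR2A; bidirectional fit versus DMSO.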

Read-out in assay [12]: DNA damage-inducible transcript 3 (DDIT3), DDIT3 (gene 1649)
In words: LTEA_HepaRG_DDIT3: Life Technologies and Expression Analysis (LTEA) Assay for DNA damage-inducible transcript 3 (DDIT3) using HepaRG (AID 2283488). A digest of the protocol:
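HepaRG cells, 48 h after plating, exposed 48 h in serum-free induction medium to 8 half-log concentrations up to 100 uM in 0.5% DMSO, in duplicate. DDIT3 mRNA measured by TaqMan qRT-PCR, normalized to ACTB, GAPDH and POLR2A. Fitted bidirectionally against DMSO.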

Read-out in assay [13]: Pro-epidermal growth factor (Homo sapiens) (UniProt P01133)
In words: LTEA_HepaRG_EGF: Life Technologies and Expression Analysis (LTEA) Assay for Epidermal growth factor (EGF) using HepaRG (AID 2283489). A digest of the protocol:
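EGF expression changes in human HepaRG cells are scored by bidirectional fitting relative to 0.5% DMSO controls. Chemicals are tested at eight half-log concentrations up to 100 uM for 48 h in serum-free induction medium.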

Read-out in assay [14]: Early growth response protein 1 (EGR1) transcription factor, EGR1 (gene 1958)
In words: LTEA_HepaRG_EGR1: Life Technologies and Expression Analysis (LTEA) Assay for Early growth response protein 1 (EGR1) transcription factor using HepaRG (AID 2283490). In a few lines:
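Differentiated HepaRG cells in serum-free induction medium exposed 48 hours, duplicate, to 8 half-log concentrations up to 100 uM in 0.5% DMSO. EGR1 mRNA measured by TaqMan qRT-PCR, normalized to ACTB, GAPDH, POLR2A; bidirectional fit versus DMSO.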

Read-out in assay [15]: Ezrin (EZR), EZR (gene 7430)
In words: LTEA_HepaRG_EZR: Life Technologies and Expression Analysis (LTEA) Assay for Ezrin (EZR) using HepaRG (AID 2283491). A digest of the protocol:
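Differentiated human HepaRG cells, 48 h after plating, were exposed in serum-free induction medium for 48 hours to eight half-log concentrations up to 100 uM in 0.5% DMSO. EZR mRNA was measured by TaqMan qRT-PCR, normalized to ACTB, GAPDH and POLR2A, and fitted bidirectionally against DMSO.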

Read-out in assay [16]: Cytochrome P450 3A7 (Homo sapiens) (UniProt P24462)
In words: LTEA_HepaRG_CYP3A7: Life Technologies and Expression Analysis (LTEA) Assay for CYP3A7 using HepaRG (AID 2283492). In a few lines: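 Cells were thawed, plated, cultured 48 h, then treated for a further 48 h with chemicals (eight-point half-log series from 100 uM, 0.5% DMSO). RNA was isolated and CYP3A7 expression quantified by qRT-PCR normalised to ACTB, GAPDH and POLR2A.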

Read-out in assay [17]: CYP3A5 (gene 1577)
In words: LTEA_HepaRG_CYP3A5: Life Technologies and Expression Analysis (LTEA) Assay for CYP3A5 using HepaRG (AID 2283493). In a few lines:
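HepaRG cells, plated 48 h then in serum-free induction medium, dosed in duplicate for 48 h with eight half-log concentrations up to 100 uM in 0.5% DMSO. Gene mRNA by Fluidigm TaqMan qRT-PCR, normalized to ACTB, GAPDH, POLR2A.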

Read-out in assay [18]: Fatty Acid-Binding Protein 1 (FABP1), FABP1 (gene 2168)
In words: LTEA_HepaRG_FABP1: Life Technologies and Expression Analysis (LTEA) Assay for Fatty Acid-Binding Protein 1 (FABP1) using HepaRG (AID 2283494). In a few lines:
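Differentiated human HepaRG cells exposed 48 h in serum-free induction medium to eight half-log concentrations up to 100 uM (0.5% DMSO), duplicate. FABP1 mRNA by qRT-PCR, normalised to ACTB, GAPDH, POLR2A; bidirectional fitting against DMSO.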

Read-out in assay [19]: Cytochrome P450 4A22 (Homo sapiens) (UniProt Q5TCH4)
In words: LTEA_HepaRG_CYP4A22: Life Technologies and Expression Analysis (LTEA) Assay for Cytochrome P450 4A22 (CYP4A22) using HepaRG (AID 2283495). In a few lines:
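Cryopreserved HepaRG cells, plated and cultured 48 h, then switched to serum-free induction medium and treated 48 h (duplicates, up to 100 uM, half-log steps, 0.5% DMSO). Expression change of CYP4A22 was fitted bidirectionally against vehicle.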

Read-out in assay [20]: CYP2C9 (gene 1559)
In words: LTEA_HepaRG_CYP2C9: Life Technologies and Expression Analysis (LTEA) Assay for CYP2C9 using HepaRG (AID 2283484). A digest of the protocol: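 Differentiated human HepaRG cells in serum-free induction medium were exposed 48 h to chemicals in 8-point half-log series from 100 uM (0.5% DMSO), in duplicate. CYP2C9 mRNA was measured by qRT-PCR, normalized to ACTB/GAPDH/POLR2A, with bidirectional fitting versus DMSO.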

The structures appear in SMILES notation. The source made the active and inactive calls. Rule for the calls: active = hit-call score of the fitted dose curve at least 0.9, where 1 is the maximum; inactive = score below 0.9.

Chain of Cytochrome P450 3A7 (Homo sapiens) (P24462 whole entry, looked up): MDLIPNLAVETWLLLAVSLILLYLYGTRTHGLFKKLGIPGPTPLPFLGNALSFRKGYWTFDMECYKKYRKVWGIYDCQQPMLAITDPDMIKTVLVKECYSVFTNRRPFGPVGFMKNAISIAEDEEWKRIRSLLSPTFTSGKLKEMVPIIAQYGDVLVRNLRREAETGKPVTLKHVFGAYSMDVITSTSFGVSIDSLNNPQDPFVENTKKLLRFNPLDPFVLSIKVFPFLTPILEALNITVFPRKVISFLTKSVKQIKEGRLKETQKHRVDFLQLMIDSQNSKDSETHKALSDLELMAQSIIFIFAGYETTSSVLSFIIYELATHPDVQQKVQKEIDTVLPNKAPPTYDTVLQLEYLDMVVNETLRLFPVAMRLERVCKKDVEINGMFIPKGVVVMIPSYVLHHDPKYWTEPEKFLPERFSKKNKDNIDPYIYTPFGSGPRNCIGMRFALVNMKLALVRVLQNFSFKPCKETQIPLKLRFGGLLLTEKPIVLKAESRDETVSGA
Chain of Cytochrome P450 2C19 (Homo sapiens) (P33261 whole entry, looked up): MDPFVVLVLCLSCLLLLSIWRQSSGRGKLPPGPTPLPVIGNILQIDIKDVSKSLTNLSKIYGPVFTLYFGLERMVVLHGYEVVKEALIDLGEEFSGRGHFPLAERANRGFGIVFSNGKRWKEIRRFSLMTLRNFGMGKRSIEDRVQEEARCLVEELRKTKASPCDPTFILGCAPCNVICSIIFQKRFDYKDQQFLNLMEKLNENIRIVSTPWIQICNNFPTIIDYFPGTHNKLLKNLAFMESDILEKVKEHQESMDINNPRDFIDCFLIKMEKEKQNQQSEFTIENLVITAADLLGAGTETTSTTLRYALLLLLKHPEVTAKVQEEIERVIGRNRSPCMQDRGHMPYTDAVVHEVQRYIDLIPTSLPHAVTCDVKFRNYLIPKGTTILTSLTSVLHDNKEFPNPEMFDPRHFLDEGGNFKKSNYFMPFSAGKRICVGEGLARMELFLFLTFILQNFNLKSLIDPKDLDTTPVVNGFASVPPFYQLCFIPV
Chain of Cytochrome P450 3A4 (Homo sapiens) (P08684 whole entry, looked up): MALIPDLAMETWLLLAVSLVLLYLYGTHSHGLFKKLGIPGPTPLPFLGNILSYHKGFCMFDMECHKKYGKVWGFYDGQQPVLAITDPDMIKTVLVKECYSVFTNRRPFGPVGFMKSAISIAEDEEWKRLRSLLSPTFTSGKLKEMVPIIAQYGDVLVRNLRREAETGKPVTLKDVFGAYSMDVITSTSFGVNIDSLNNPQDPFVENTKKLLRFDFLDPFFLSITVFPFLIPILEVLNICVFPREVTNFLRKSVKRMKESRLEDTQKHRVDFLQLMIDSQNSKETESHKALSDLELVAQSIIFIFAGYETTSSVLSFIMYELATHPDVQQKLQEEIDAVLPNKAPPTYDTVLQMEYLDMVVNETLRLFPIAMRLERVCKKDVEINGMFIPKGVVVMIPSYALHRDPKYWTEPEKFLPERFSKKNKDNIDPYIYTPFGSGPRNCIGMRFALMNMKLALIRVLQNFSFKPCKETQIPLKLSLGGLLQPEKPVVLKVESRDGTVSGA
Chain of Caspase-3 (Homo sapiens) (P42574 whole entry, looked up): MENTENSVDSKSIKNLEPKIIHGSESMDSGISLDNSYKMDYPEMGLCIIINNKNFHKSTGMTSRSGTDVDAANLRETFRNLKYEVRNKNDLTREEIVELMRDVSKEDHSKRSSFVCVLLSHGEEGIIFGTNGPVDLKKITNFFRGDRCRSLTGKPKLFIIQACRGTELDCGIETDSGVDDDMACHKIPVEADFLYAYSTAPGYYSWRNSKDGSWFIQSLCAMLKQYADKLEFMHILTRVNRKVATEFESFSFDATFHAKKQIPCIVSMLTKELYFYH

Consider `CCOP(=O)(OCC)Oc1cc(C)nc(C(C)C)n1`, for which the result in assay [1], in assay [2], in [3], in assay [4], in assay [5] and in assay [6] was inactive. Further, the call in assay [7], in assay [8], in assay [9], in [10], in [11] and in assay [12] was inactive. Moreover, the compound was classed as inactive in assay [13], in assay [14], in assay [15], in assay [16], in assay [17] and in [18]. Besides, in assay [19], the call was inactive.

The term AC50 denotes the midpoint of the concentration-response curve, whichever way the signal moves. For `Cc1nn(-c2cc(NS(C)(=O)=O)c(Cl)cc2Cl)c(=O)n1C(F)F`, the compound was called inactive in assay [1], in assay [2], in [3], in assay [4], in assay [5] and in [8]. For the same compound, the call in assay [20], in [10], in assay [12], in assay [13], in assay [14] and in assay [15] was inactive. Moreover, the result in assay [17], in assay [18] and in assay [19] was inactive. Besides, the AC50 in assay [6] was 11.8 µM (active); in assay [7] it was 6.21 µM (active); in assay [9], 12.8 µM (active); in assay [11] it was 3.03 µM (active); in assay [16] it was 7.34 µM (active).

In the case of `CSc1nnc(C(C)(C)C)c(=O)n1N`, the outcome in assay [1], in assay [2], in assay [3], in assay [4], in assay [5] and in assay [8] was inactive. For the same compound, the compound was called inactive in assay [20], in [10], in assay [11], in assay [12], in assay [13] and in assay [14]. Also, the compound was called inactive in [15], in assay [16], in assay [17] and in assay [19]. The AC50 in assay [6] is 14.6 µM (active); in assay [7], 9.92 µM (active); in assay [9] it was 23.2 µM (active).
